Assay [1] can be described thus: qHTS assay to identify small molecule agonists of the estrogen receptor beta (ER-beta) signaling pathway - cell viability counter screen (AID 1259380). Further: nearly all actives have a fitted effect of over 30% in size. Further: potency means the concentration at half of the fitted maximal effect. In a few lines:
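Viability of ER-beta-UAS-bla HEK293T cells was determined by CellTiter-Glo luminescence following 16 hr treatment with test compounds at 37C.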

Assay [2] addresses Androgen receptor (Homo sapiens) (UniProt P10275). As to the kind of experiment: qHTS assay to identify small molecule agonists of the androgen receptor (AR) signaling pathway in the presence of an antagonist (AID 1259381; calls by dose curve; further: nearly all actives have a fitted effect of over 15% in size; further: potency means the concentration at half of the fitted maximal effect). The method in brief: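 Here, 15-concentration compound series were pin-transferred onto MDA-kb2 MMTV-luciferase cells already dosed with nilutamide (3.0uM final). After 16hr at 37C, ONE-Glo was added and luminescence read 30min later at room temperature.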

Assay [3] addresses Estrogen receptor (Homo sapiens) (UniProt P03372). As to the kind of experiment: qHTS assay to identify small molecule agonists of the estrogen receptor alpha (ER-alpha) signaling pathway in the presence of an antagonist (AID 1259383; calls by dose curve; further: nearly all actives have a fitted effect of over 15% in size; further: potency means the concentration at half of the fitted maximal effect; on activation: top concentration of the series differs between compounds). In a few lines: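 In VM7Luc4E2 cells, 4,000 per well, compounds at 15 concentrations were co-incubated 22hr at 37C with 10.0nM final ICI-182,780. Luminescence from the stably transfected 4×ERE-luciferase reporter was recorded 30min after ONE-Glo addition.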

Assay [4] in a line: qHTS assay to identify small molecule agonists or antagonists of the thyroid stimulating hormone receptor (TSHR) signaling pathway - wild type cell line counter screen (AID 1259384; calls by dose curve). In a few lines:
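Wild-type HEK293 cells were plated 18 h at 37 C/5% CO2, pin-dosed with compound plus Ro20-1724 medium, held 30 min at room temperature, then given cAMP-d2 and anti-cAMP-cryptate; fluorescence was read after 1 h. Fifteen concentrations, triplicate.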

Assay [5] has as its target Thyrotropin receptor (Homo sapiens) (UniProt P16473). As to the kind of experiment: qHTS assay to identify small molecule antagonists of the thyroid stimulating hormone receptor (TSHR) signaling pathway (AID 1259385; calls by dose curve; further: nearly all actives have a fitted effect of over 20% in size). In a few lines:
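TSHR-HEK293 cells were plated and held 18 h at 37C/5% CO2, then given compound plus Ro20-1724 and stimulated with TSH at 1.5 ng/mL final. After 30 min at room temperature, cAMP was detected with cAMP-d2/anti-cAMP-cryptate (1 h) by fluorescence.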

Assay [6] in a line: qHTS assay to identify small molecule agonists of the estrogen receptor alpha (ER-alpha) signaling pathway in the presence of an antagonist - cell viability counter screen (AID 1259386).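 Further: series mostly up to about 92 µM; cells exposed to compounds for 22 h at 37 °C before the viability read; nearly all actives have a fitted effect of over 30% in size.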 The method in brief: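 Fluorescent CellTiter-Fluor viability signal from VM7Luc4E2 cells, with the reagent added during the final hour of a 22hr compound exposure at 37C in the presence of 10.0nM ICI-182,780.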

For assay [7], the target named is Progesterone receptor (Homo sapiens) (UniProt P06401). As to the kind of experiment: qHTS assay to identify small molecule agonists of the progesterone receptor (PR) signaling pathway (AID 1346784; calls by dose curve; further: nearly all actives have a fitted effect of over 30% in size; further: potency means the concentration at half of the fitted maximal effect). In a few lines:
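Compounds were tested for PR agonism in HEK 293T cells bearing a beta-lactamase gene under UAS control. Treatment lasted 16 hr at 37C; signal came from fluorescence of a FRET substrate.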

Assay [8] has the same target. As to the kind of experiment: qHTS assay to identify small molecule antagonists of the progesterone receptor (PR) signaling pathway (AID 1346795; active means well fitted inhibition curve with a large enough effect in the signal ratio in the repeat runs, not every such curve was filed as active; the % refers to the signal ratio; further: potency means the concentration at half of the fitted maximal effect). The method in brief: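 In HEK293T cells bearing the PR-UAS-bla reporter, compound effects on promegestone-driven (1 nM) beta-lactamase expression are assessed after 16 hr using a fluorescent FRET substrate incubated 2 hr at room temperature.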

A short description of assay [9]: qHTS assay to identify small molecule antagonists of the progesterone receptor (PR) signaling pathway - cell viability counter screen (AID 1346798). Further: series mostly up to about 92 µM; nearly all actives have a fitted effect of over 50% in size. In a few lines: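 Following a 4 hr attachment, PR-UAS-bla HEK293T cells in charcoal-stripped FBS medium were exposed to compounds with R5020 for 16 hr; CellTiter-Glo was added and luminescence read after 30 min at room temperature.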

The nature of assay [10]: qHTS assay to identify small molecule antagonists of the TGF-beta/Smad signaling pathway - cell viability counter screen (AID 1346824). Further: nearly all actives have a fitted effect of over 50% in size. In a few lines: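 SBE-bla HEK 293T cells were plated overnight at 37 C, then given compounds in DMSO plus TGF-beta1 (added as 0.25 ng/mL solution) for 5 hr. After the bla read, CellTiter-Glo was added to the same wells and luminescence read after 30 min at room temperature.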

A short description of assay [11]: qHTS assay to identify small molecule agonists of the TGF-beta/Smad signaling pathway - cell viability counter screen (AID 1346829). Further: top concentration of the series differs between compounds; nearly all actives have a fitted effect of over 45% in size. In a few lines: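 CellTiter-Glo luminescence readout; SBE-bla HEK 293T cells, overnight plating, compound 5 hr at 37 C/5% CO2, then bla substrate 2 hr RT, then CellTiter-Glo 30 min RT.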
Assay [12] can be described thus: qHTS assay to identify small molecule agonists of the TGF-beta/Smad signaling pathway (AID 1346859; active means well fitted activation curve with a large enough effect in the signal ratio in the repeat runs, not every such curve was filed as active; the % refers to the signal ratio; further: series mostly up to about 77 µM). In a few lines:
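Each well held 4,000 SBE-bla HEK 293T cells incubated overnight before compound addition; 5 hr later the cleavable FRET substrate went on for 2 hr at room temperature, and fluorescence was read at two emissions.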

Assay [13] deals with Thyrotropin-releasing hormone receptor (Homo sapiens) (UniProt P34981). As to the kind of experiment: qHTS assay to identify small molecule antagonists of the thyrotropin-releasing hormone receptor (TRHR) signaling pathway (AID 1346877; active means well fitted inhibition curve with a large enough effect in the repeat runs, not every such curve was filed as active; further: series mostly up to about 51 µM). In a few lines: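 In this cell-based calcium flux format, HEK293 cells expressing TRHR received test compound for 5 min before the agonist TRH (1 nM final). Dye loading lasted 2 h at 37 °C.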
Thyrotropin-releasing hormone receptor (Homo sapiens), sequence (P34981 whole entry, looked up): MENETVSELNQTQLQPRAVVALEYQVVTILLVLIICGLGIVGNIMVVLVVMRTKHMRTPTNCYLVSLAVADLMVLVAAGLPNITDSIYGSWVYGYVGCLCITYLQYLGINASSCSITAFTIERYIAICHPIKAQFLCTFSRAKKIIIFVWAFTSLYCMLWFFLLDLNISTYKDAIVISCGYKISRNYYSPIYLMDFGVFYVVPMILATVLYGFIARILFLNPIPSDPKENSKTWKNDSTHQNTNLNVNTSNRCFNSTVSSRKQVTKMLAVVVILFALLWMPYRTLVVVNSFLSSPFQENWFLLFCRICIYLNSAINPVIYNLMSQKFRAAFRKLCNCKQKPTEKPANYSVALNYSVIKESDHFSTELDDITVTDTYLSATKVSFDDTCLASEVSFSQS

Assay [14] has the same target. As to the kind of experiment: qHTS assay to identify small molecule agonists of the thyrotropin-releasing hormone receptor (TRHR) signaling pathway (AID 1346891; calls by dose curve; further: series mostly up to about 58 µM). In a few lines: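 Screening of agonists relied on calcium signalling in HEK293 cells expressing human TRHR: dye loading 2 h at 37 °C preceded compound addition and a 3-min fluorescence time course.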
The nature of assay [15]: Human pregnane X receptor (PXR) small molecule agonists, qHTS cell viability counter screen (AID 1346977). Further: nearly all actives have a fitted effect of over 50% in size. In a few lines: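 Tox21 qHTS format; PXR-Luc HepG2, 2,000/well, charcoal-stripped FBS 5%. Cpd exposure 24hr. Read: CellTiter-Fluor fluorescence, multiplexed with luciferase.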
The nature of assay [16]: qHTS assay to identify small molecule agonists of the androgen receptor (AR) signaling pathway in the presence of an antagonist - cell viability counter screen (AID 1259379).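 Further: MDA-kb2 human breast cancer cells carrying an MMTV luciferase reporter; series mostly up to about 92 µM; nearly all actives have a fitted effect of over 25% in size.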 In a few lines: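 In MDA-kb2 cells (human breast carcinoma, MMTV-luciferase), compounds at 15 concentrations plus 3.0uM nilutamide; 16 hr, 37C, 0% CO2; CellTiter-Fluor fluorescence read for viability.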

Assay [17] can be described thus: qHTS assay to identify small molecule antagonists of the estrogen receptor beta (ER-beta) signaling pathway - cell viability counter screen (AID 1259382). Further: nearly all actives have a fitted effect of over 55% in size. Further: potency means the concentration at half of the fitted maximal effect. The method in brief: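 Tox21 10K library tested in qHTS format on ER-beta-bla HEK293T cells stimulated with 1nM E2; 16 hr treatment at 37C. Same-well CellTiter-Glo luminescence served as the cell viability measure.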

Assay [18] can be described thus: qHTS assay to identify small molecule agonists of the progesterone receptor (PR) signaling pathway - cell viability counter screen (AID 1346799; calls by dose curve; further: nearly all actives have a fitted effect of over 45% in size). In a few lines: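 Here, 3,000 PR-UAS-bla HEK293T cells per well were treated with compounds for 16 hr after a 6 hr preincubation at 37C and 5% CO2; cell viability is the CellTiter-Glo luminescence signal.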

Structures are written as SMILES. “And” between values parts separate entries of the source, which are not always exact repeats. Equal values may be shown once. Records with an inconclusive call do not appear. A structure can be active in one record and inactive in another. The source made the active and inactive calls. Unless noted, the call rests on the fitted dose curve; in most records, active means well fitted curve in the direction sought with a large enough effect in the repeat runs; inconclusive means weak or mixed curves; inactive means no such curve, though single readings can be large; an effect the other way counts as inactive or inconclusive.

Consider 11 molecules from PubChem BioAssay (Tox21).

Androgen receptor (Homo sapiens), sequence (P10275 whole entry, looked up): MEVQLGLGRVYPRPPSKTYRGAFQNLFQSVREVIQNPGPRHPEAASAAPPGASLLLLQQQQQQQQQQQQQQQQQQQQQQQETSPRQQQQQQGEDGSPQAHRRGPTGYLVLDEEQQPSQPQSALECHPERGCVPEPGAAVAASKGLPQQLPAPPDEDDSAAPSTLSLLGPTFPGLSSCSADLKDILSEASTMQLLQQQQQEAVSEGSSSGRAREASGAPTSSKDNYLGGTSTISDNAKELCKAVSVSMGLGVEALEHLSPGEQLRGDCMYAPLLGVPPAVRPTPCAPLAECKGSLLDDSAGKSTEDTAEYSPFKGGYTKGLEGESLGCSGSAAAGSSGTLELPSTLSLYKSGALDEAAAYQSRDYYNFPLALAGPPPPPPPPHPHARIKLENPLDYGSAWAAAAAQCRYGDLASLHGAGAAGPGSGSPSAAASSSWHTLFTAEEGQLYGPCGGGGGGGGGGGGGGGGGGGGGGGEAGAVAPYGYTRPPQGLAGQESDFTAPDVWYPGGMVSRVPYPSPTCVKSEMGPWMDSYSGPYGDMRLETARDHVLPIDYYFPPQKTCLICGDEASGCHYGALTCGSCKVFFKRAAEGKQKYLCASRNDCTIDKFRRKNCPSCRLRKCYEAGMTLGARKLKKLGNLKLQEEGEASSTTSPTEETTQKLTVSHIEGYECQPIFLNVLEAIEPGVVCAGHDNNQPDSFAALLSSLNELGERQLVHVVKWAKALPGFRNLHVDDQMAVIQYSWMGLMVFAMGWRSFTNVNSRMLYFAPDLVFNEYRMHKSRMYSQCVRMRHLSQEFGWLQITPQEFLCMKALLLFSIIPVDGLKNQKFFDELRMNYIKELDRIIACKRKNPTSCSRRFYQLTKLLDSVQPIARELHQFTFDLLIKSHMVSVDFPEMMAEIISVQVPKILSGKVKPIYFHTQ
Progesterone receptor (Homo sapiens), sequence (P06401 whole entry, looked up): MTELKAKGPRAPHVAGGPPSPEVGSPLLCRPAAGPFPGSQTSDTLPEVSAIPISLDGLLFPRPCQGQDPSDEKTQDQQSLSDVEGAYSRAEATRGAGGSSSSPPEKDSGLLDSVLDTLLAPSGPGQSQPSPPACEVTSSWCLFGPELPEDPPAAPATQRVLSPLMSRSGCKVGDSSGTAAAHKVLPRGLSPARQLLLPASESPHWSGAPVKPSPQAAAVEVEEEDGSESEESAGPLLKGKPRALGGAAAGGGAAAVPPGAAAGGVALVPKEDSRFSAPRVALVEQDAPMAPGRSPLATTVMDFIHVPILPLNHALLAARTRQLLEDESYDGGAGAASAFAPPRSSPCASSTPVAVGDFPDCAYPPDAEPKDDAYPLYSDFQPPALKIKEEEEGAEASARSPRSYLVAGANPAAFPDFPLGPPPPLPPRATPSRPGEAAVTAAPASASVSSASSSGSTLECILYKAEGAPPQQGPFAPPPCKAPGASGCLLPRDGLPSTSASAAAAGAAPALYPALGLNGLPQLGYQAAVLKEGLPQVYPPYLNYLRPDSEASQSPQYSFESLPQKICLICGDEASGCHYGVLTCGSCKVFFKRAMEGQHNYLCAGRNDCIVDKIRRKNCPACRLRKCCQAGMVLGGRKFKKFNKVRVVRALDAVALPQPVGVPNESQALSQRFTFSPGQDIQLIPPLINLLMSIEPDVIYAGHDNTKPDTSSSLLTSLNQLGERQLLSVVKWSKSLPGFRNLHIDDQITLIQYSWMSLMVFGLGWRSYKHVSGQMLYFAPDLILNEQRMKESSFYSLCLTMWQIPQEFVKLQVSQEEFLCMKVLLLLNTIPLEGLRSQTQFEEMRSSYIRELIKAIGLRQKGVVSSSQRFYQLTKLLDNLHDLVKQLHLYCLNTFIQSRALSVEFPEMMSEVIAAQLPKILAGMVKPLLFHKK
Estrogen receptor (Homo sapiens), sequence (P03372 whole entry, looked up): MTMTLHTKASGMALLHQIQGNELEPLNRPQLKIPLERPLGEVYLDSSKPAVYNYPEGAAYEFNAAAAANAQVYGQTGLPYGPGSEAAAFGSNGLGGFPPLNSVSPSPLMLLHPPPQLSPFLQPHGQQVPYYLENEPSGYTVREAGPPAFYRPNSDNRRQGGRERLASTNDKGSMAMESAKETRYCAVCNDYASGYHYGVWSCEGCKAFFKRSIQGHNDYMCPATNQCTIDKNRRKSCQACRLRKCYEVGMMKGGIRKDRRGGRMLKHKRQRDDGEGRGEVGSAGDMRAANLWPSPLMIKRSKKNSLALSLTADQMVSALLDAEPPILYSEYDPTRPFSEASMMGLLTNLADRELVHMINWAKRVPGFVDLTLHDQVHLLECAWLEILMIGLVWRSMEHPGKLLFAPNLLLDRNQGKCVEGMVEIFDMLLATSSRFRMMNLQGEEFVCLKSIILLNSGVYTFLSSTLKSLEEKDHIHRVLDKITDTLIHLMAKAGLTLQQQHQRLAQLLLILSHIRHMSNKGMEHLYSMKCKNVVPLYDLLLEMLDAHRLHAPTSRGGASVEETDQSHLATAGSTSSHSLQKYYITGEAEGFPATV
Thyrotropin receptor (Homo sapiens), sequence (P16473 whole entry, looked up): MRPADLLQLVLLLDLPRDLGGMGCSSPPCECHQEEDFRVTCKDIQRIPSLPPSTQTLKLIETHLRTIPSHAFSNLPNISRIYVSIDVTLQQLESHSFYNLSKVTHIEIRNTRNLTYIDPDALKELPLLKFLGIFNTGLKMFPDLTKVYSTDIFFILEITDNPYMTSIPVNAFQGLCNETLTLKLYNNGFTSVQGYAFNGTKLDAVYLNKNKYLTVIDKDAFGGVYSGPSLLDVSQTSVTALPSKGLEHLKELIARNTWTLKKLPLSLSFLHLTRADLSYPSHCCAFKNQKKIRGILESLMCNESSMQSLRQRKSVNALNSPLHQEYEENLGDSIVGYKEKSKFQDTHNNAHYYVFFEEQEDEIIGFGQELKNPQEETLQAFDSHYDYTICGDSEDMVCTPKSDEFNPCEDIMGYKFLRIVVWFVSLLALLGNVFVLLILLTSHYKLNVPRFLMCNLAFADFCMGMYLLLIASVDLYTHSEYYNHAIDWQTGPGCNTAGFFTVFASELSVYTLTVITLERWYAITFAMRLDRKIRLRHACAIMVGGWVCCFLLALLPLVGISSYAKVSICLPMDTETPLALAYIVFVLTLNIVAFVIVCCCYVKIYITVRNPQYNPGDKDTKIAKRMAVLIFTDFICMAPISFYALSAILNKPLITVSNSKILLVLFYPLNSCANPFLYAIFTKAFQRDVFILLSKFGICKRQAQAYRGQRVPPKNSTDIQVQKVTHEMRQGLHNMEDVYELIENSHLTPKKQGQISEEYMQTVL

As to `CCN(CC)C(=O)/C(Cl)=C(\C)OP(=O)(OC)OC`, the Potency result in [1], in [2], in [3], in assay [6], in assay [7] and in [8] was “inactive” each time. The Potency entry in assay [9], in assay [10], in assay [11], in [13], in assay [14] and in assay [15] was “inactive” in each case. The outcome in assay [4], in assay [5] and in [12] was inactive.

`CCN(CC)N=O`: the Potency entry in [16], in [1], in [17], in assay [6], in [7] and in assay [8] was “inactive” in each case. For the same molecule, the Potency result in [9], in assay [10], in assay [11], in assay [13], in assay [14] and in assay [15] was “inactive” throughout. The molecule was classed as inactive in assay [4] and in assay [5].

Regarding `CCC(=O)O[C@H]1CC[C@H]2[C@@H]3CCC4=CC(=O)CC[C@]4(C)[C@H]3CC[C@]12C`, the Potency entry in assay [16], in [6], in assay [9], in [10], in assay [11] and in assay [15] was “inactive” each time. Besides, the Potency in assay [1] was 68.6 µM (active); in [2], 48.6 nM (active) and 47.3 nM (active); in assay [17], 61.1 µM (active) and inactive; in [3] it was 7.7 µM (active) and 9.44 µM (active); in assay [8], 486 nM (active). Also, the molecule was called inactive in assay [4], in assay [5] and in [12].

`c1cc(OCC2CO2)ccc1Cc1ccc(OCC2CO2)cc1` (stereo unspecified): the Potency entry in [16], in [2], in assay [3], in assay [6], in [7] and in assay [11] was “inactive” throughout. The Potency result in assay [13] and in assay [14] was “inactive” throughout. In assay [1], the Potency was 48.6 µM (active). Further, the outcome in [4], in [5] and in [12] was inactive.

For the molecule `O=Cc1ccco1`, the Potency result in assay [16], in assay [1], in assay [17], in [6], in assay [7] and in assay [8] was “inactive” throughout. The Potency entry in [9], in assay [18], in [10], in assay [11], in assay [13] and in assay [14] was “inactive” each time. The Potency result in assay [15] was “inactive”. Further, the molecule was classed as inactive in assay [4] and in [5].

As to `N#Cc1cc(Br)c(O)c(Br)c1`, the Potency result in assay [1], in assay [2], in assay [17], in assay [3], in assay [7] and in assay [8] was “inactive” throughout. Further, the Potency result in assay [10], in assay [11], in [13], in assay [14] and in assay [15] was “inactive” throughout. Further, the molecule was called inactive in [4], in assay [5] and in [12].

For `O=P(O)(O)CCCl`, the Potency result in assay [1], in assay [3], in assay [6], in [7], in assay [8] and in [9] was “inactive” throughout. For the same molecule, the Potency entry in assay [18], in assay [11], in [13], in assay [14] and in [15] was “inactive” in each case. The molecule was classed as inactive in assay [4], in [5] and in [12].

As to `CCCCCc1cc(O)cc(O)c1`, the Potency entry in assay [16], in [1], in [17], in assay [7], in assay [10] and in assay [11] was “inactive” each time. Besides, the Potency result in [13], in assay [14] and in [15] was “inactive” throughout. For the same molecule, the outcome in assay [4], in assay [5] and in [12] was inactive. For the same molecule, in [8], the Potency was 68.9 µM (active) and 21.7 µM (active).

Turning to `c1ccc(N=Nc2ccccc2)cc1`, the Potency result in assay [16], in assay [1], in [17], in [6], in assay [7] and in assay [8] was “inactive” in each case. For the same molecule, the Potency result in assay [9], in assay [18], in assay [10], in assay [11], in assay [13] and in [14] was “inactive” throughout. Besides, the Potency result in assay [15] is “inactive”. The call in assay [4] and in assay [5] was inactive.

For the molecule `C1=Cc2cccc3cccc1c23`, the Potency result in assay [1], in [17], in assay [6], in [8], in [9] and in assay [10] was “inactive” in each case. The Potency result in [11], in assay [13], in [14] and in assay [15] was “inactive” each time. The molecule was called inactive in assay [4], in assay [5] and in assay [12]. For the same molecule, the Potency in [7] was 60.1 µM (active) and inactive.

On to `S=C1NCCN1`, for which the Potency entry in assay [16], in assay [1], in [17], in assay [6], in assay [7] and in [8] was “inactive” each time. The Potency entry in [9], in assay [18], in assay [10], in assay [11], in assay [13] and in assay [14] was “inactive” throughout. Besides, the Potency result in [15] is “inactive”. In addition, the molecule was called inactive in assay [4], in assay [5] and in [12].
